From PubChem BioAssay
A selection: hits, their analogues and other compounds. The true share with any hit is near 0.9%.
RXFP1 agonist = qHTS Assay for Agonists of the Relaxin Receptor RXFP1; Relaxin receptor 1 (Homo sapiens), Q9HBX9; HEK293T-RXFP1 cAMP TR-FRET, 30 min; response scale: percent of porcine relaxin response, buffer zero; Potency, µM (top dose mostly 57.5 µM), for inactives: at the highest dose activation, usual class: activators; 370,000 compounds, 0.3% hits; AID 2676, 2010; active = well fitted activation curve with a large enough effect; inconclusive = small, poorly fitted or top-dose-only effect; also: potency is read from the fitted curve at half-maximal effect; % is scaled to controls: 0 for no effect and ±100 for the full control effect; nearly all actives have a fitted effect of over 60% in size
Target sequence (Q9HBX9 whole entry, looked up): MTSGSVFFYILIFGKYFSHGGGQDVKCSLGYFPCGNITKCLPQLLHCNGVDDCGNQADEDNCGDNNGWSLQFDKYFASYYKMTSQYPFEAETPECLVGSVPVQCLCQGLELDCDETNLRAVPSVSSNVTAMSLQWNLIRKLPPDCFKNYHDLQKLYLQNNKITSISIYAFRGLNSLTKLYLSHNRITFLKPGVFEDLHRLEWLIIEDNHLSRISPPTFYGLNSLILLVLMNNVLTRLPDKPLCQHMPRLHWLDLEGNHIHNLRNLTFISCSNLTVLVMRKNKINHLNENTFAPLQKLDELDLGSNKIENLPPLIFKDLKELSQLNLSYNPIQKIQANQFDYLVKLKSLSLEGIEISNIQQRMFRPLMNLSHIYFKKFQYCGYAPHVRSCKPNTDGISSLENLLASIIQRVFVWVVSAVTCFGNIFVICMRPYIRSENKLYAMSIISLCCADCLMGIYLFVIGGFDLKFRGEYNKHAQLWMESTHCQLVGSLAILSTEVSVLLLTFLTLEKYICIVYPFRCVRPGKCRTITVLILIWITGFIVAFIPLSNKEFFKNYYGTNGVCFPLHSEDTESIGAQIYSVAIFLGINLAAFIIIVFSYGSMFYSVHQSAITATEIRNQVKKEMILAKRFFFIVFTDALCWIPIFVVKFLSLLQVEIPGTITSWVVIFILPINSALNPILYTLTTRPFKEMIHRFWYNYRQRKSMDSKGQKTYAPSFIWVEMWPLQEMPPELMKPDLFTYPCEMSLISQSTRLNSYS
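cAMP rise read by TR-FRET after 30 min, 37C compound exposure (up to 58 uM) in RXFP1-transfected HEK293 cells with Ro 20174 present. EC50 from Hill-equation fits, with 29 nM porcine relaxin as 100% and buffer as basal.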
RXFP1 antag = qHTS Assay for Antagonists of the Relaxin Receptor RXFP1; Relaxin receptor 1 (Homo sapiens), Q9HBX9; HEK293-RXFP1, relaxin-stimulated cAMP HTRF, 30 min; active compounds read low; activity change, negative = inhibition, % at 57.5 µM; 350,000 compounds, 0.59% hits;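 active = activity change of -60% or lower, but not beyond a set lower limit; inconclusive = change between -60% and -40%, or beyond the set limit; inactive = change above -40%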; also: % is scaled to controls: 0 for no effect and ±100 for the full control effect
gsp antag = qHTS for Antagonists of gsp, the Etiologic Mutation Responsible for Fibrous Dysplasia/McCune-Albright Syndrome: qHTS | gsp-mutant cells, cAMP HTRF, 30 min | Potency, µM (series often up to 76.9 µM), without a hit: at the top dose activity change, negative = inhibition, actives largely listed as inhibitors | 340,000 compounds, 0.4% hits; calls by dose curve; cell line not stated here;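 also: intracellular cAMP measured with PDE inhibitor Ro 20-1724 present during compound exposure; potency is read from the fitted curve at half-maximal effect; % is scaled to controls: 0 for no effect and ±100 for the full control effect; nearly all actives have a fitted effect of over 65% in size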
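Cells, 2000/well, grown 16–24 h in DMEM 10% FBS with 0.5 mg/ml G418, then compounds plus […] (300 uM addition stock), 30 min at 37C. cAMP read by HTRF (cAMP-d2 and anti-cAMP antibody-K in lysis buffer) after 30 min RT.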
gsp ag = qHTS for Agonist of gsp, the Etiologic Mutation Responsible for Fibrous Dysplasia/McCune-Albright Syndrome: qHTS. gsp mutant cells, cAMP HTRF, 30 min. Potency, µM (titrated, usually from 76.9 µM), without a hit: top-dose activation (cAMP increase), actives largely listed as activators. 340,000 compounds, 0.13% hits; active = well fitted activation curve with a large enough effect; inconclusive = small, poorly fitted or top-dose-only effect, or another doubt; inactive = no such curve, though single readings can be large or run the other way; cell line not stated here;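 also: phosphodiesterase inhibitor Ro 20-1724 added with compounds to block cAMP breakdown; potency is read from the fitted curve at half-maximal effect; nearly all actives have a fitted effect of over 60% in size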
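Cells stably selected in G418 were plated at 2000/well, grown 16-24 hr, then given compounds in DMSO with the PDE inhibitor […] (300 uM solution added) for 30 min at 37C; cAMP was read by HTRF.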
* hit, by the source's call; [ ] = another dose, or the depositor's remark.

Results for CCC(C)NC(=O)CSc1c2c(nc3ccccc13)CCCC2 (stereo unspecified) ?
RXFP1 agonist: 9%; RXFP1 antag: -7; gsp antag: 3%; gsp ag: 13µM*

Results for CCOC(=O)c1nnn2c1nc(SCC(C)=O)c1ccccc12 ?
RXFP1 agonist: 16µM*; RXFP1 antag: 22; gsp antag: 18%; gsp ag: 26%[15.4 µM]

Results for CCOC(=O)c1ccc(N2C(=O)c3[nH]nc(-c4ccccc4)c3C2c2ccc(CC)cc2)cc1 (stereo unspecified) ?
RXFP1 agonist: 2%

What do the screens show for `COc1ccc(CNC(=O)Cc2csc3nc(-c4ccc(C)cc4)cn23)cc1`?
RXFP1 agonist: 1%; RXFP1 antag: -14

How did CCOc1ccccc1C(=O)NCC(=O)NCc1ccc(S(=O)(=O)N2CCOCC2)cc1 do in these assays?
RXFP1 agonist: 2%; RXFP1 antag: -12; gsp antag: -10%; gsp ag: 32µM*

What do the screens show for `CC1(C)CC2(CC(c3ccc(F)cc3)c3ccc(O)cc3O2)NC(=S)N1` (stereo unspecified)?
RXFP1 agonist: 0%; RXFP1 antag: -19; gsp antag: -10%; gsp ag: -42%

What do the screens show for `COc1ccccc1CN1COc2ccc3c(C)cc(=O)oc3c2C1`?
RXFP1 agonist: 20%

Results for CN1CCN(C(CNC(=O)Nc2ccc(Cl)cc2)c2ccc(F)cc2)CC1 (stereo unspecified) ?
RXFP1 agonist: 2%; RXFP1 antag: 11; gsp antag: 16%; gsp ag: -36%

How did CCOc1ccc2[nH]c(=O)c(CN(CCCN3CCOCC3)Cc3nnnn3Cc3ccc(OC)cc3)cc2c1 do in these assays?
RXFP1 agonist: 0%; RXFP1 antag: 2; gsp ag: 4%[15.4 µM]

What do the screens show for `NC(=O)c1ccc(NC(=O)CN2CCN(S(=O)(=O)c3ccc4c(c3)OCCO4)CC2)cc1`?
RXFP1 agonist: -2%; RXFP1 antag: -7; gsp antag: 50µM*; gsp ag: 21%

What do the screens show for `CC(C)CCn1c2ccccc2c2cc(CC(N)=O)ccc21`?
RXFP1 agonist: 0%; RXFP1 antag: -72*; gsp antag: 1%; gsp ag: 2%

How did CCOc1ccc2nc(NC(=O)C3(C)CC3(Br)Br)sc2c1 (stereo unspecified) do in these assays?
RXFP1 antag: -84*; gsp antag: inconclusive; gsp ag: 4%

How did N#Cc1c(C(F)(F)F)cc(-c2ccccc2Cl)[nH]c1=O do in these assays?
RXFP1 agonist: 3%; RXFP1 antag: -110*; gsp antag: 28µM*; gsp ag: 15%

What do the screens show for `CN1CCN(c2ccccc2NC(=O)c2ccc(-c3ccccc3)cc2)CC1`?
RXFP1 agonist: 0%; RXFP1 antag: -15; gsp antag: 50µM*; gsp ag: 12%

How did COc1ccc(OCC(O)CN(CCO)CC(O)Cn2ccc3ccccc32)cc1 (stereo unspecified) do in these assays?
RXFP1 agonist: 1%; RXFP1 antag: -64*; gsp antag: -4%; gsp ag: 8%[15.4 µM]

Results for CCOC(=O)COc1ccc2nsnc2c1Cl ?
RXFP1 agonist: 6%; RXFP1 antag: -8; gsp antag: inconclusive; gsp ag: 0%

What do the screens show for `Cc1cccc(-c2nc(CSCC(=O)N3CCN(c4ccccn4)CC3)c(C)o2)c1`?
RXFP1 agonist: -2%; RXFP1 antag: -6; gsp antag: 32µM*; gsp ag: -14%

How did CCOc1cc2[nH]c(=S)n(CCCC(=O)NCc3ccco3)c(=O)c2cc1OCC do in these assays?
RXFP1 agonist: 1%; RXFP1 antag: inconclusive; gsp antag: 11%; gsp ag: 29%

Results for Clc1cccc(Cl)c1/C=C/c1nc2ccccc2[nH]1 ?
RXFP1 agonist: 5%; RXFP1 antag: 6; gsp antag: 28µM*; gsp ag: -1%

Results for COc1ccccc1-c1c(C)nn2c(N3CCCCCC3)cc(C)nc12 ?
RXFP1 agonist: 3%; gsp antag: 35µM*; gsp ag: 1%

Results for O=[N+]([O-])c1cccc(S(=O)(=O)Nc2ccc(-c3ccc(N4CCCC4)nn3)cc2)c1 ?
RXFP1 agonist: -1%; RXFP1 antag: -71*; gsp antag: -34%; gsp ag: 1%[15.4 µM]

Results for CCCCC/C(C=O)=C\c1ccccc1 ?
RXFP1 antag: 8

Results for CC(=O)Nc1nonc1-c1nnc(SCc2ccccc2F)n1C ?
RXFP1 agonist: 2%; RXFP1 antag: -2

What do the screens show for `CCN1CCN(Cc2c(O)ccc3c(C)cc(=O)oc23)CC1`?
RXFP1 agonist: 14%; RXFP1 antag: 0; gsp antag: 6%; gsp ag: 7%

Results for Cc1ccc(C(=O)NC(=S)Nc2nc(-c3cccc([N+](=O)[O-])c3)cs2)c(Cl)c1 ?
RXFP1 agonist: 3%; RXFP1 antag: -89*; gsp antag: 7%; gsp ag: -36%[15.4 µM]

What do the screens show for `O=C(CCN1C(=O)/C(=C\c2ccccc2Cl)SC1=S)Nc1cccnc1`?
RXFP1 agonist: 0%; RXFP1 antag: inconclusive; gsp antag: 35µM*; gsp ag: -55%

How did COc1ccc(C2c3ccc4ccccc4c3Oc3ncn(CCO)c(=N)c32)cc1 (stereo unspecified) do in these assays?
RXFP1 agonist: -1%; RXFP1 antag: -12; gsp antag: 2%; gsp ag: inconclusive

How did Cc1ccc(C2CC(c3ccc(Cl)cc3)=NNC2=O)cc1 (stereo unspecified) do in these assays?
RXFP1 agonist: 0%; RXFP1 antag: -22; gsp antag: 3%; gsp ag: -78%

How did COc1cc(/C=C2/C(=N)N3OC(C)=CC3=NC2=O)ccc1OC(=O)c1ccco1 do in these assays?
RXFP1 agonist: 2%; RXFP1 antag: -75*; gsp antag: -4%; gsp ag: 6%[15.4 µM]

Results for Cc1cccc(C)c1NC(=O)c1cc(S(N)(=O)=O)c(Cl)cc1O ?
RXFP1 antag: -6

What do the screens show for `C[C@H]1C[C@H]2[C@@H]3CCC4=CC(=O)C=C[C@]4(C)[C@@]3(F)[C@@H](O)C[C@]2(C)[C@@]1(O)C(=O)CO`?
gsp antag: -8%

What do the screens show for `Cc1ccc(O)c(C(=O)c2cc(C#N)c(=O)n(Cc3ccccc3)c2)c1`?
RXFP1 agonist: 1%; RXFP1 antag: -90*; gsp antag: -17%; gsp ag: -11%

Results for O=C1NC(=S)SC1=Cc1ccc(Cl)cc1 ?
RXFP1 antag: -19; gsp antag: 28µM*; gsp ag: 22%

How did COc1ccc(C)cc1NC(=O)COC(=O)c1c(C)nn(-c2ccccc2)c1C do in these assays?
RXFP1 agonist: -1%; RXFP1 antag: -11; gsp antag: 40µM*; gsp ag: -43%
